PrPC surface inh – cell surface PrPC inhibition, primary TR-FRET screen; inhibition, % at 13.8 µM; AID 720596; actives 0.43% (n = 370,000); P04156; TR-FRET read-out; in the data active means inhibition above about 24%; further: 0% = median of the test wells and 100% = reference compound wells
PrP 5UTR inh – suppresses PrP 5' UTR mRNA reporter expression; inhibition, % (concentration not given with the values); cell-based PrP 5' UTR mRNA reporter, plate reader; actives 0.35% (n = 340,000); in the data active means inhibition above about 52%; further: 0 = median of the neutral control wells
MazEF act – increases E. coli MazEF RNase cleavage of RNA; P0AE70; FAM/BHQ RNA-DNA oligo cleavage fluorescence, 5 h; activation, % at 20 µM; actives 0.32% (n = 350,000); AID 504720; in the data active means activation above about 50%
3CLpro inhibitor – SARS-CoV 3CLpro protease inhibition. actives 0.14% (n = 290,000). P0C6X7. recombinant SARS-CoV 3CLpro, quenched FRET peptide cleavage. AID 1706. inhibition, % at 6 µM; in the data active means inhibition above about 12%
DUSP3 inh – DUSP3 (human) phosphatase inhibition | recombinant VHR phosphatase, pNPP absorbance | inhibition, % at 13.3 µM | actives 0.52% (n = 290,000) | AID 1654; in the data active means inhibition above about 50%
Mtb hypoxia rep – reduces hypoxia-regulated biosensor signal in M. tuberculosis; M. tuberculosis hypoxia-regulated fluorescent reporter, fluorescence; fluorescence inhibition, % (concentration not given with the values); actives 0.1% (n = 300,000); AID 1159583; in the data active means fluorescence inhibition mostly above about 23%, no sharp cut-off; inactive means mostly below about 17%
PrPC confirm – confirmation of inhibitors of cell surface human prion protein; shares compounds with PrPC surface inh; cell surface PrPC level, TR-FRET; inhibition, % at 13.8 µM; actives 65% (n = 1,500); in the data active means inhibition above about 25%
LD9 tox – counter-screen for PrPc inhibitors: cytotoxicity in LD9 cells. shares compounds with PrPC surface inh. luminescence viability. inhibition, % at 13.8 µM. actives 29% (n = 1,500); in the data active means inhibition above about 9.5%
* marks the source's active call; other numbers are inactive results; i = inactive; / = no result shown; ! = not confirmed by another sample. Shown are actives, neighbours in structure and some others; about 1.5% of the full set was active somewhere.

SMILES	PrPC surface inh	PrP 5UTR inh	MazEF act	3CLpro inhibitor	DUSP3 inh	Mtb hypoxia rep	PrPC confirm	LD9 tox
CC(C)(C)C(Cn1cncn1)=NOC(=O)Nc1ccc(Cl)cc1	/	/	/	/	/	12	/	/
Cc1cc(C)c(-c2csc(NC(=O)/C=C/c3cccs3)n2)c(C)c1	45*	-18	1	-1	53*	-5	41*	-9
OC[C@H]1O[C@@H](c2nc3ccc(-c4nc(-c5ccc(Br)cc5)no4)cc3[nH]2)C[C@@H]1O	29*	/	/	/	/	/	21	4
Cc1ccc(CN2CCCCC(NC(=O)c3ccc(COc4ccccc4)cc3)C2=O)cc1 (stereo unspecified)	25*	/	/	/	/	/	19	1
Cn1cc(/C=C/c2cc[n+](C)cc2)c2cc(F)ccc21	/	-8	i	-19	12	22	/	/
CN(C)/N=C/c1ccc([N+](=O)[O-])cc1[N+](=O)[O-]	-15	-6	3	0	4	/	/	/
Fc1ccc(-n2nnnc2-c2cnc(-c3cccs3)nc2C(F)(F)F)cc1	53*	-7	-2	3	-2	6	48*	40*
Cc1cc(C)c2c(N)c(C(=O)c3ccccc3)oc2n1	-3	-19	0	0	50	-5	/	/
N#CCC(c1ccccc1)N1CCN(Cc2ccccc2)CCC1=O (stereo unspecified)	/	/	/	/	/	9	/	/
Cc1sc2nc[nH]c(=O)c2c1-c1ccc(F)cc1	-7	-19	5	1	21	5	/	/
COC(=O)/C=C1\C(=O)N(c2nc3ccc(OC)cc3s2)C(=S)N1c1ccc(F)cc1	/	/	/	-4	6	3	/	/
COc1ccc(O)c(C=Nc2cc(NC(C)=O)c(Cl)cc2Cl)c1	5	-29	-1	-3	-2	-1	/	/
Cn1c(SCc2ccc(Cl)cc2)nnc1-c1ccc2nonc2c1	70*	-15	-2	3	25	11	-24	0
COc1ccc(C(=O)OCCc2ccc(O)cc2)cc1	10	-54	0	0	-7	12	/	/
O=C(COc1ccc(C=NNC(=O)c2ccncc2)cc1)Nc1cccc([N+](=O)[O-])c1	/	/	/	/	/	3	/	/
Cc1ccc(C)c(NC(=O)c2nnn(Cc3ccccc3)c2N)c1	27*	-24	-5	-4	22	9	21	-1
Cc1cc(-c2ccccc2)n2ncnc2n1	28*	-17	2	1	13	4	-3	-7
CC(=O)c1ccc(NC(=O)Nc2ccc(Cl)cc2)cc1	28*	-131	11	-1	6	7	24	1
O=C(Cc1cccs1)Nc1cccc(C(=O)Nc2ccco2)c1	27*	-19	5	1	13	15	10	-7
COc1ccccc1/C=C\C(=O)NCC(=O)NN=Cc1ccc(O)cc1O	/	/	/	/	/	11	/	/
N#Cc1cccc(NC(=O)c2cc(C3CCCCN3S(=O)(=O)c3ccccc3)on2)c1 (stereo unspecified)	26*	/	/	/	/	/	17	-2
Oc1ccc2ccccc2c1C=Nn1cnnc1	/	/	/	/	/	16	/	/
COC(=O)CN1C(=O)C2C(C3CC3)N3C(=O)CN(Cc4ccccn4)C(=O)[C@@]3(Cc3ccccc3)C2C1=O (stereo partly specified)	/	/	/	/	/	-4	/	/
Cc1ccccc1OC(C)c1nc(-c2ccccc2)no1 (stereo unspecified)	0	-22	-8	1	13	-8	/	/
COc1ccc(C(C)=NNC(=S)NCc2ccco2)cc1	/	/	/	/	/	9	/	/
SMILES	PrPC surface inh	PrP 5UTR inh	MazEF act	3CLpro inhibitor	DUSP3 inh	Mtb hypoxia rep	PrPC confirm	LD9 tox
COc1cccc(C=NNC(C)=O)c1OC/C=C/c1ccccc1	/	/	/	/	/	10	/	/
Fc1cccc(Cc2c(-c3ccccc3)nc3ccc(Br)cn23)c1	19	/	/	/	/	/	/	/
O=C(NCN1CCN(c2ccccc2F)CC1)c1ccccc1	5	-4	10	-4	10	14	/	/
Cc1nc(N2CCN(Cc3ccc4c(c3)OCO4)CC2)c2oc3ccccc3c2n1	48*	-10	4	/	/	15	11	15*
O=c1c2ccccc2nc(COc2ccccc2)n1N=Cc1cn[nH]c1-c1ccccc1	/	/	/	/	/	0	/	/
O=C(CSc1cccc2cccc(Cl)c12)NC1=NCCS1	29*	-21	0	3	6	6	45*	-4
COC(=O)Cc1[nH]n(-c2ccccc2)c(=O)c1C(C)=Nc1ccccc1	7	-30	-1	-1	14	1	/	/
Cc1onc(-c2ccccc2Cl)c1C(=O)OCC(=O)N1CCCc2ccccc21	30*	-3	-7	4	27	0	6	2
Cc1cc2cc(CNC(=O)Nc3ccc(Cl)c(Cl)c3)ccc2n1C	33*	-20	7	-1	12	4	22	-8
CCCCNc1c(-c2ccc(OC)c(SC3CCCCC3)c2)nc2ccc(C)cn12	38*!	-12	0	/	/	5	50*	53*
O=C(Nc1ccc2nc3n(c(=O)c2c1)CCCCC3)c1c(F)ccc([N+](=O)[O-])c1F	26*	-11	17	6	-2	/	28*	96*
CN(C)CCCNc1c2c(nc3ccccc13)CCC2	-14	-8	6	-3	2	8	/	/
COc1ccc2c(CC(=O)Nc3nc(C)cs3)coc2c1	3	-28	14	-2	24	-8	/	/
Cc1ccc(C(=O)Nc2cccc(C(=O)NCc3ccccc3)c2)cc1	37*	1	6	-5	8	8	24	6
COCCCN1C(=O)C(=O)/C(=C(/O)c2ccc(OCC(C)C)cc2C)C1c1cccnc1 (stereo unspecified)	26*	-26	4	2	-5	17	36*	-8
CCOC(=O)C1C2COc3ccc(Br)cc3C2N2C(=O)N(c3ccc(Cl)cc3)C(=O)[C@]12C (stereo partly specified)	/	/	/	/	/	8	/	/
O=C(Nc1nc(-c2ccccn2)cs1)c1cccc(S(=O)(=O)N2CCOCC2)c1	25*	37	5	/	/	/	26*	11*
OCC1OC(OCCc2ccc(O)cc2)C(O)C(O)C1O (stereo unspecified)	/	/	/	/	/	4	/	/
O=S(c1ccc2ccccc2c1)c1cnns1 (stereo unspecified)	34*	3	-15	1	18	13	6	76*
CCCCn1c(=N)n(CC(=O)c2ccc(Br)s2)c2ccccc21	37*	-33	16	1	10	-7	83*	28*

Compound activity as filed in PubChem BioAssay.
